The subject of one test is CHO. As to the kind of experiment: % viability of CHO cells (MTT); higher = less toxic. The conditions noted are these: 48 h. In a few lines: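 After overnight attachment of CHO cells seeded at 10^6 cells/well in 200 µL, the medium was exchanged for fresh medium holding compound at 2 or 20 µM. Exposure lasted 48 h. Survival was read with the colorimetric tetrazolium (MTT) assay and expressed as percent of untreated cells.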

A further test relates to HepG2-A16-CD81. As to the kind of experiment: % inhibition of HepG2 viability (CellTiter-Glo); higher = more toxic. The conditions noted are these: 5 µM. For orientation: Cellular ATP, detected with luciferase, serves as a proxy for viable cell number.
In test [1] the test system is Plasmodium falciparum NF54 stage IV/V gametocytes. As to the kind of experiment: % inhibition of gametocyte viability (PrestoBlue); higher = more inhibition. The conditions noted are these: 48 h. In a few lines:
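Compound at 1 or 5 µM was incubated with Stage IV/V NF54 gametocytes (2% gametocytaemia, 5% haematocrit) for 48 h at 37 °C, stationary and hypoxic. A 2 h PrestoBlue step followed, with fluorescence read at 612 nm on transferred supernatant. Inhibition of gametocyte viability, in percent, was normalised to vehicle and kill controls from a single run.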

Test [2] has as its system Plasmodium falciparum NF54 asexual blood stage. In words: % inhibition of asexual blood stage proliferation (pLDH); higher = more inhibition. The conditions noted are these: 72 h. The gist of the method:
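Compound was tested at 2 or 20 µM against Plasmodium falciparum NF54 ring stages (1% haematocrit, 2% parasitaemia) for 72 h at 37 °C in 4% CO2, 3% O2 and 93% N2. Survival was read at 620 nm with the parasite lactate dehydrogenase assay, and inhibition of asexual proliferation was given as a percentage of controls.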

Test [3] deals with Plasmodium falciparum NF54 stage IV/V gametocytes. As to the kind of experiment: % inhibition of gametocyte viability (ATP bioluminescence); higher = more inhibition. The conditions noted are these: 24 h. In a few lines:
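Compound at 1 or 5 µM was tested on stage IV/V NF54 gametocytes, enriched on density gradients and plated at 30,000 per well in 96-well plates. After 24 h at 37 °C, ATP was quantified by Promega BacTiter Glo bioluminescence. Values are percent inhibition of gametocyte viability from one run, normalised to controls.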

Test [4] shares this test system. In words: % inhibition of gametocyte viability (luciferase reporter); higher = more inhibition. The conditions noted are these: 48 h. The gist of the method:
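Stage IV/V gametocytes of the NF54-Pfs16-GFP-Luc line (2% gametocytaemia, 2% haematocrit) were exposed to compound at 1 or 5 µM. Incubation was 48 h at 37 °C, stationary and hypoxic. Luminescence was read on 30 µL lysate plus 30 µL Promega luciferin substrate on a GloMax-Multi+ reader with 10 s integration. Percent inhibition was normalised to DMSO and kill controls from a single run.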
Background: Reporter assays use an easily measured gene product as a stand-in for the process of interest.

In test [5] the test system is Plasmodium berghei ANKA liver stage in HepG2-A16-CD81. In words: % inhibition of liver stage parasite viability (luciferase); higher = more inhibition. The conditions noted are these: 5 µM; 48 h. How it is done: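 Single-concentration screen of the MMV Pandemic Response Box. P. falciparum NF54 asexual blood stages: pLDH assay, 72 h at 37 °C, 2 and 20 µM, n=2. Stage IV/V gametocytes (NF54): luciferase reporter (NF54-Pfs16-GFP-Luc, 48 h), ATP bioluminescence (24 h) and PrestoBlue (48 h) at 1 and 5 µM, n=1. P. berghei liver stage (luciferase in HepG2-A16-CD81, 48 h post infection) at 5 µM, n=4. All normalised to DMSO and kill controls as % inhibition.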

A value given as a limit tells only on which side of the number the result lay.
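For % inhibition of HepG2 viability (CellTiter-Glo) in this document: HepG2-A16-CD81 hepatoma cells plated as in the liver-stage assay but without sporozoites, with DMSO wells as negative and 25 µM puromycin as positive control.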

As for `Fc1ccc(-c2nc(-c3c[nH]c4ccc(Br)cc34)[nH]c2-c2ccc(F)cc2)cc1`, the figures for the “% viability of CHO cells” value in the test on CHO (2 µM) and in the test on CHO (20 µM) were 97.3% and -2.96%, respectively. Moreover, the “% inhibition of HepG2 viability” value with HepG2-A16-CD81 was 1.87%. Moreover, the “% inhibition of gametocyte viability” value in test [1] (1 µM), in test [1] (5 µM), in test [3] (1 µM), in test [3] (5 µM), in test [4] (1 µM) and in test [4] (5 µM) was less than 0% throughout. Further, the “% inhibition of asexual blood stage proliferation” value turned out to be 74% in test [2] (2 µM) and 83.7% in test [2] (20 µM). Moreover, the “% inhibition of liver stage parasite viability” value in test [5] worked out at 27.7%.
Turning to `Oc1c(C(Nc2ccccn2)c2ccccc2)ccc2cccnc12` (stereo unspecified), the “% viability of CHO cells” value in the test on CHO (2 µM) was determined as 115%; in the test with CHO (20 µM), 68.7%. Moreover, the “% inhibition of HepG2 viability” value with HepG2-A16-CD81 stood at 10.2%. Also, the “% inhibition of gametocyte viability” value in test [1] (1 µM) is 49%; in test [1] (5 µM), 26.9%; in test [3] (1 µM), less than 0%; in test [3] (5 µM), 40.6%; in test [4] (1 µM) it was 0.252%; in test [4] (5 µM), 33.3%. In addition, the results for the “% inhibition of asexual blood stage proliferation” value in test [2] (2 µM) and in test [2] (20 µM) were 71.8% and 88.8%, respectively. Besides, in test [5], the “% inhibition of liver stage parasite viability” value amounted to 12.4%.
Turning to `O=C(N[C@H](Cc1cccc2ccccc12)C(=O)NCCc1c[nH]cn1)C1Cc2ccccc2C1`, the results for the “% viability of CHO cells” value in the test on CHO (2 µM) and in the test on CHO (20 µM) were 95.1% and 97.8%, respectively. For the same molecule, in the test on HepG2-A16-CD81, the “% inhibition of HepG2 viability” value turned out to be 0.483%. The “% inhibition of gametocyte viability” value in test [1] (1 µM) was 2.53%; in test [1] (5 µM) it was 32.6%; in test [3] (1 µM) it was 2.29%; in test [3] (5 µM), 1.33%; in test [4] (1 µM), less than 0%; in test [4] (5 µM), 2.07%. In addition, the entries for the “% inhibition of asexual blood stage proliferation” value in test [2] (2 µM) and in test [2] (20 µM) were 23% and 81.3%, respectively. In test [5], the “% inhibition of liver stage parasite viability” value was 21.8%.
In the case of `CC[C@H](NC(=O)[C@H](C)NC)C(=O)N1C[C@@H](O)C[C@H]1Cc1c(-c2[nH]c3cc(F)ccc3c2C[C@@H]2C[C@H](O)CN2C(=O)[C@H](CC)NC(=O)[C@H](C)NC)[nH]c2cc(F)ccc12`, the “% viability of CHO cells” value in the test on CHO (2 µM) stood at 102%; in the test on CHO (20 µM), 117%. Further, the “% inhibition of HepG2 viability” value in the test on HepG2-A16-CD81 is 15%. The “% inhibition of gametocyte viability” value in test [1] (1 µM) came out at 5.89%; in test [1] (5 µM), 54.9%; in test [3] (1 µM), 28.6%; in test [3] (5 µM) it was 76.9%; in test [4] (1 µM) it was 17%; in test [4] (5 µM), 56%. Besides, the “% inhibition of asexual blood stage proliferation” value is 75.7% in test [2] (2 µM) and 83.1% in test [2] (20 µM). The “% inhibition of liver stage parasite viability” value in test [5] was 37.5%.
With `CCCCCCCCC(CP(=O)(O)C(C)N)C(=O)O` (stereo unspecified), the “% viability of CHO cells” value with CHO (2 µM) amounted to 97.4%; with CHO (20 µM), 137%. In addition, the “% inhibition of HepG2 viability” value in the test on HepG2-A16-CD81 is -1.01%. The “% inhibition of gametocyte viability” value was less than 0% in test [1] (1 µM); less than 0% in test [1] (5 µM); less than 0% in test [3] (1 µM); less than 0% in test [3] (5 µM); less than 0% in test [4] (1 µM); 10.2% in test [4] (5 µM). In addition, the “% inhibition of asexual blood stage proliferation” value in test [2] (2 µM) came out at 17.8%; in test [2] (20 µM), 95.7%. Further, in test [5], the “% inhibition of liver stage parasite viability” value amounted to 24.3%.
Regarding `N=C(N)c1ccc(COc2ccc(Cl)cc2)cc1`, the “% viability of CHO cells” value is 103% in the test with CHO (2 µM) and 102% in the test on CHO (20 µM). In the test on HepG2-A16-CD81, the “% inhibition of HepG2 viability” value came out at 2.38%. For the same molecule, the “% inhibition of gametocyte viability” value in test [1] (1 µM) is less than 0%; in test [1] (5 µM) it was 11.4%; in test [3] (1 µM) it was 0.321%; in test [3] (5 µM) it was 4.27%; in test [4] (1 µM), less than 0%; in test [4] (5 µM) it was less than 0%. Besides, the “% inhibition of asexual blood stage proliferation” value in test [2] (2 µM) stood at 11.1%; in test [2] (20 µM), 89.9%.
Turning to `CC(=O)Nc1cc(NS(=O)(=O)c2ccc(Cl)cc2)cc2c(Cl)n[nH]c12`, the “% viability of CHO cells” value in the test on CHO (2 µM) was found to be 108%; in the test with CHO (20 µM), 81.2%. Moreover, in the test on HepG2-A16-CD81, the “% inhibition of HepG2 viability” value is 2.74%. Further, the “% inhibition of gametocyte viability” value in test [1] (1 µM) was 21.4%; in test [1] (5 µM) it was 50%; in test [3] (1 µM), 6.24%; in test [3] (5 µM), 3.03%; in test [4] (1 µM) it was less than 0%; in test [4] (5 µM) it was less than 0%. The “% inhibition of asexual blood stage proliferation” value in test [2] (2 µM) is 20.6%; in test [2] (20 µM) it was 75%. For the same molecule, the “% inhibition of liver stage parasite viability” value in test [5] was found to be 11.8%.
As for `CN1CCN(c2ccc3[nH]c(-c4ccc5[nH]c(-c6ccc(O)cc6)nc5c4)nc3c2)CC1`, the “% viability of CHO cells” value with CHO (2 µM) turned out to be 106%; with CHO (20 µM), 115%. Further, the “% inhibition of HepG2 viability” value in the test on HepG2-A16-CD81 was found to be 18.2%. Besides, the “% inhibition of gametocyte viability” value in test [1] (1 µM) is less than 0%; in test [1] (5 µM), less than 0%; in test [3] (1 µM), less than 0%; in test [3] (5 µM), less than 0%; in test [4] (1 µM), less than 0%; in test [4] (5 µM) it was 20.9%. Further, the “% inhibition of asexual blood stage proliferation” value was 82.9% in test [2] (2 µM) and 80.9% in test [2] (20 µM).
Consider `CCCCCc1ccc(C(=O)NCCn2cc(CCCCCc3cnc(N)[nH]3)nn2)cc1`, for which the entries for the “% viability of CHO cells” value in the test on CHO (2 µM) and in the test on CHO (20 µM) were 125% and 153%, respectively. Moreover, the “% inhibition of HepG2 viability” value in the test with HepG2-A16-CD81 stood at 2.88%. The “% inhibition of gametocyte viability” value was less than 0% in test [1] (1 µM); 63.4% in test [1] (5 µM); less than 0% in test [3] (1 µM); less than 0% in test [3] (5 µM); less than 0% in test [4] (1 µM); less than 0% in test [4] (5 µM). In addition, the “% inhibition of asexual blood stage proliferation” value in test [2] (2 µM) was 72.9%; in test [2] (20 µM), 96.5%. The “% inhibition of liver stage parasite viability” value in test [5] came out at 37.7%.
Take `CC(C)(C)c1ccc(C(=O)NC(=O)N2CCCc3ccccc32)cc1`: the “% viability of CHO cells” value in the test on CHO (2 µM) stood at 94.6%; in the test on CHO (20 µM) it was 101%. Further, the “% inhibition of HepG2 viability” value in the test on HepG2-A16-CD81 was -0.159%. The “% inhibition of gametocyte viability” value in test [1] (1 µM), in test [1] (5 µM), in test [3] (1 µM), in test [3] (5 µM), in test [4] (1 µM) and in test [4] (5 µM) was less than 0% in each case. Further, the entries for the “% inhibition of asexual blood stage proliferation” value in test [2] (2 µM) and in test [2] (20 µM) were -6.14% and -5.88%, respectively.
In the case of `CC(N)C12CC3CC(CC(C3)C1)C2` (stereo unspecified), the “% viability of CHO cells” value in the test with CHO (2 µM) was determined as 115%; in the test on CHO (20 µM), 102%. Besides, the “% inhibition of HepG2 viability” value in the test with HepG2-A16-CD81 is -6.21%. Besides, the “% inhibition of gametocyte viability” value in test [1] (1 µM) was 4.36%; in test [1] (5 µM), 25%; in test [3] (1 µM) it was 7.67%; in test [3] (5 µM), 2.98%; in test [4] (1 µM), less than 0%; in test [4] (5 µM), 3.24%. In addition, the “% inhibition of asexual blood stage proliferation” value was 15.8% in test [2] (2 µM) and 20.4% in test [2] (20 µM). Moreover, the “% inhibition of liver stage parasite viability” value in test [5] is -6%.
As to `CC(C)n1cnc2c(NCc3ccccc3)nc(NCc3ccccc3)nc21`, the entries for the “% viability of CHO cells” value with CHO (2 µM) and with CHO (20 µM) were 104% and 58.3%, respectively. Besides, the “% inhibition of HepG2 viability” value with HepG2-A16-CD81 came to 7.56%. Besides, the “% inhibition of gametocyte viability” value in test [1] (1 µM), in test [1] (5 µM), in test [3] (1 µM), in test [3] (5 µM), in test [4] (1 µM) and in test [4] (5 µM) was less than 0% throughout. In addition, the figures for the “% inhibition of asexual blood stage proliferation” value in test [2] (2 µM) and in test [2] (20 µM) were 45.5% and 60.5%, respectively. For the same molecule, in test [5], the “% inhibition of liver stage parasite viability” value was 17.1%.
